# Measured values published in ChEMBL document CHEMBL4513146, “CO-ADD screening of Karazin Kharkiv National University (Ukraine) compounds”.
# Results with a measured potency or affinity are listed apart.
# Tests used:
# [1] = test system: Klebsiella pneumoniae; settings: Concentration 32 ug.mL-1;; ASSAY_TEST Inhibition of Bacterial Growth; detection method Absorption (OD600); MEDIA CAMHB; plate type 384well; NBS; CORNING #3640; time 18 hr
# [2] = test system: Candida albicans; settings: Concentration 32 ug.mL-1; ASSAY_TEST Inhibition of Fungal Growth; detection method Absorption (OD530)
# [3] = test system: Cryptococcus neoformans; settings: Concentration 32 ug.mL-1; ASSAY_TEST Inhibition of Fungal Growth; detection method Resazurin; Absorption (OD600-OD570); plate type 384well; NBS; CORNING #3640
SMILES,Inhibition [1] [%],Inhibition [2] [%],Inhibition [3] [%]
CC(C)c1nnc2c(=O)n(CC(=O)Nc3cc(Cl)ccc3Cl)c3ccccc3n12,7.9,3.43,-8.45
CCOC(=O)c1ccccc1NC(=O)Cn1nc2ccc(Sc3ccc(C)cc3)nn2c1=O,14.69,-1.17,-9.49
C=Cc1ccc(CN(c2ccc(F)c(F)c2)S(=O)(=O)c2cccn3cnnc23)cc1,8.42,2.5,-8.63
COc1ccc(NC(=O)Cn2nc3c(Oc4ccc(C)cc4)nccn3c2=O)cc1Cl,0.22,18.79,-4.53
COc1cccc(CN(c2ccc(F)cc2)S(=O)(=O)c2ccc3nnc(C)n3c2)c1,7.98,-0.17,-13.2
CCc1ccc(N(Cc2ccccc2)S(=O)(=O)c2cccn3c(CC)nnc23)cc1,8.89,13.04,-8.52
Cn1c(=O)c2sccc2n2c(=O)n(Cc3ccc(Cl)cc3)nc12,4.35,-0.47,-19.86
NC(=O)C1CCN(C(=O)CCc2nnc3c(N4CCCCC4)nc4ccccc4n23)CC1,15.2,1.8,-5.85
O=C(CCc1nnc2c(N3CCCCC3)nc3ccccc3n12)NCc1ccc(Cl)cc1,14.26,2.29,-23.16
COc1cccc(CSc2nnc3c(=O)n(-c4ccc(Br)cc4)ccn23)c1,8.64,19.07,-13.83
CCOc1ccccc1CNC(=O)CCc1nnc2ccc(-c3ccccc3)nn12,9.31,0.83,-22.57
Cc1cc(C)cc(NC(=O)Cn2nc3c4cc(-c5ccc(Cl)cc5)nn4ccn3c2=O)c1,7.37,6.87,-7.11
COc1ccccc1NC(=O)Cn1nc2c3c4c(sc3ncn2c1=O)CCCC4,5.77,0.98,-22.92
CCCn1c(=O)c2sccc2n2c(=O)n(CC(=O)c3ccccc3)nc12,3.65,4.43,-9.13
CCc1nnc2c(SCC(=O)Nc3ccc(C)cc3Br)nc3ccccc3n12,6.8,1.54,-14.73
O=C(CSc1nnc2c3cc(-c4ccccc4)nn3ccn12)NCc1ccccc1Cl,7.7,0.55,-17.16
Cc1ccc(-c2ccc3nn(Cc4ccc(F)cc4Cl)c(=O)n3n2)cc1C,16.15,-0.6,-24.45
Cc1nnc2ccc(S(=O)(=O)N(Cc3cccc(F)c3)c3ccc(F)c(F)c3)cn12,2.49,1.97,-11.8
CCOc1ccc(-n2ccn3c(SCC(N)=O)nnc3c2=O)cc1,16.24,1.43,-5.27
Cc1ccc(C)c(-c2cc3c4nnc(SCC(=O)Nc5cccc(Br)c5)n4ccn3n2)c1,-2.64,49.44,-19.95
COc1ccc(NC(=O)Cn2nc3c(SC4CCCCC4)nccn3c2=O)cc1OC,12.09,-2.05,-22.51
CCOc1ccc(NC(=O)Cn2nc3c(Sc4ccccc4)nccn3c2=O)cc1,8.21,7.49,-21.93
CCCCn1c(=O)c2sccc2n2c(=O)n(CC(=O)c3ccc(OC)cc3)nc12,1.02,4.16,-36.83
O=C(Cn1nc2c3cc(-c4ccccc4)nn3ccn2c1=O)N1CCCc2ccccc21,12.97,-0.58,-23.31
CC(C)c1nnc2c(=O)n(CC(=O)Nc3ccc4c(c3)OCO4)c3ccccc3n12,6.48,6.2,-25.4

SMILES,Inhibition [1] [%],Inhibition [2] [%],Inhibition [3] [%]
COc1cccc(CNC(=O)CSc2nnc3c4cc(-c5cc(C)ccc5C)nn4ccn23)c1OC,10.97,2.62,-25.27
COc1cccc(-n2ccn3c(SCC(=O)NCc4ccc(C)cc4)nnc3c2=O)c1,8.21,2,-8.56
O=c1n(Cc2ccc3c(c2)OCO3)nc2c(S(=O)(=O)N3CCCCC3)cccn12,10.73,3.52,-6.79
Cc1ccc(-c2ccc3nnc(CCC(=O)N4CCN(C(=O)c5ccco5)CC4)n3n2)cc1C,19.25,2.04,-14.25
Cc1ccc(-n2ccn3c(=O)n(Cc4c(F)cccc4Cl)nc3c2=O)cc1C,16.81,1.02,-16.44
COc1ccc(-n2ccn3c(-c4ccc([N+](=O)[O-])cc4)nnc3c2=O)cc1,13.7,-0.61,-26.2
COc1cccc(-n2ccn3c(SCC(=O)Nc4ccc(Br)cc4)nnc3c2=O)c1,-3.95,5.78,-9.82
COc1ccc(CNC(=O)Cn2nc3c4cc(-c5ccc(OC)cc5)nn4ccn3c2=O)cc1,9.14,-2.24,-14.67
Cc1ccccc1Oc1nccn2c(=O)n(CC(=O)Nc3ccc(Cl)c(Cl)c3)nc12,6.86,2.23,-12.87
COc1ccc(-c2cc3c4nnc(SCC(=O)Nc5cccc(Cl)c5C)n4ccn3n2)cc1,-3.16,6.33,-18.63
Cc1ccc(-c2cc3c4nnc(CCC(=O)NCc5ccc(C(F)(F)F)cc5)n4ccn3n2)cc1C,10.93,3.64,-31.79
CCc1nnc2c(S(=O)(=O)N(Cc3cccc(C)c3)c3ccc(Cl)cc3)cccn12,3.49,0.59,-3.81
CC(C)c1nnc2c(=O)n(CC(=O)Nc3ccc(Br)cc3F)c3ccccc3n12,12.63,1.97,-15.71
COc1ccc(-c2nc(CSc3nc4ccccc4n4c(C(C)C)nnc34)c(C)o2)cc1,4.67,2.32,-16.11
COc1cccc(-n2ccn3c(SCC(=O)Nc4cccc(F)c4)nnc3c2=O)c1,0.65,10.45,-5.71
CCOc1ccc(NC(=O)Cn2nc3c4cc(-c5ccc(Cl)cc5)nn4ccn3c2=O)cc1,10.46,5.03,-14.66
O=C1CCCN1c1ccc(Cn2nc3ccc(-c4ccccc4)nn3c2=O)cc1,10.51,-0.02,-12.26
COc1ccc(OC)c(NC(=O)Cn2nc3ccc(-c4ccc(C)cc4)nn3c2=O)c1,1.76,0.83,-12.04
CCOC(=O)N1CCN(C(=O)CCc2nnc3c4cc(-c5ccc(F)cc5)nn4ccn23)CC1,12.38,2.97,-14.63
COc1ccc(OC)c(NC(=O)Cn2nc3c4cc(-c5ccc(C)c(C)c5)nn4ccn3c2=O)c1,5.66,5.32,-22.06
CCCCn1c(=O)c2sccc2n2c(=O)n(CC(=O)c3ccc(C)cc3C)nc12,10.99,-0.48,-20
CCCNC(=O)Cn1nc2nc(Nc3ccc(F)cc3)ccn2c1=O,-2.03,-0.03,-13.31
O=c1n(Cc2c(F)cccc2Cl)nc2ccc(-c3ccccc3)nn12,-0.01,8.72,-10.32
COc1ccccc1-n1ccn2c(SCC(=O)Nc3ccc4c(c3)OCCO4)nnc2c1=O,16.4,6.52,-7.16
CCCCn1c(=O)c2sccc2n2c(=O)n(CC(=O)c3ccc(OC)c(OC)c3)nc12,19.59,-0.04,-27.81
